Screening results (PubChem BioAssay)
IDE exosite inh = exo-site inhibitors of human IDE, primary screen, biochemical, fluorescence anisotropy, probe displacement. Insulin-degrading enzyme (Homo sapiens), P14735. purified IDE, FL-6b probe fluorescence polarization; active compounds read low. z-score at 20 µM. 6.3% of 17,000 active. AID 1259349, 2017;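 active means z-score of -3 or lower, meaning strong loss of probe binding signal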;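 further: His-tagged human IDE residues 42-1019 made in E. coli with 30 nM FL-6b probe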
Target sequence (P14735 42-1019 limits assumed): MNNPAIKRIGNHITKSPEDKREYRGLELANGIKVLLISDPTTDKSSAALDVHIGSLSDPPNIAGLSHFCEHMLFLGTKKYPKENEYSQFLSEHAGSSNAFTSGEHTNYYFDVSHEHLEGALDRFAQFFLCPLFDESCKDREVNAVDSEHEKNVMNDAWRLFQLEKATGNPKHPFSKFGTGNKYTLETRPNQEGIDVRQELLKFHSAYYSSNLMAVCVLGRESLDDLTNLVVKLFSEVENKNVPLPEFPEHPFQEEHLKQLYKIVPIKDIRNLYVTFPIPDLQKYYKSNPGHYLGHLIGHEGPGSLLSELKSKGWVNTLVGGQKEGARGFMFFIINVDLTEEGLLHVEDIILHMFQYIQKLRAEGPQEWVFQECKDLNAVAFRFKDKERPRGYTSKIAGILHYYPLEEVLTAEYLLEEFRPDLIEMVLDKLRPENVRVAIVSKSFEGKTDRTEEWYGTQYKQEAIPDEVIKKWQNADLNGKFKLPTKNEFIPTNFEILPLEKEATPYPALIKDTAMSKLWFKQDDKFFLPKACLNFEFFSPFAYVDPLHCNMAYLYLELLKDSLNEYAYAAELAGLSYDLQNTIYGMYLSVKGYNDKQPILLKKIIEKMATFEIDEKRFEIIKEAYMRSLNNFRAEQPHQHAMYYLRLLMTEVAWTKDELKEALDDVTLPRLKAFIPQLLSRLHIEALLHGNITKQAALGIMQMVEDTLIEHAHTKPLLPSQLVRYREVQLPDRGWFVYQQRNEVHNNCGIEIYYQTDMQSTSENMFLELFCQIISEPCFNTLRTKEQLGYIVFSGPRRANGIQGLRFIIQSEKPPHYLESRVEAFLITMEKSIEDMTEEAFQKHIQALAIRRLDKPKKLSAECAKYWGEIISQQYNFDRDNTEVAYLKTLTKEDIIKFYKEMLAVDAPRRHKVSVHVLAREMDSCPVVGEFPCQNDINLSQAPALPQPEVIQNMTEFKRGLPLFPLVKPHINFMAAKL
Each line names hits and unclear results; the compound was inactive in the other large screens. The entries come from a sample that favours hits as a whole.

N#Cc1cccc(-c2ccc([C@H]3[C@H](CO)N4CCCCN(C(=O)Cc5ccncc5)C[C@@H]34)cc2)c1	none
O=C(Cc1ccccn1)N1CCCCN2[C@H](CO)[C@@H](c3ccc(Br)cc3)[C@@H]2C1	none
C/C=C/c1ccc([C@@H]2[C@H]3CN(C(=O)Cc4cccnc4)CCCCN3[C@H]2CO)cc1	none
O=C(Cc1ccccn1)N1CCCCN2[C@H](CO)[C@@H](c3ccc(Br)cc3)[C@H]2C1	none
Cc1ccccc1-c1ccc([C@@H]2[C@@H](CO)N3CCCCN(C(=O)Cc4ccccn4)C[C@@H]23)cc1	IDE exosite inh -9.5
CCCC#Cc1ccc([C@H]2[C@H](CO)N3CCCCN(C(=O)Cc4ccccn4)C[C@@H]23)cc1	none
C/C=C/c1ccc([C@H]2[C@@H](CO)N3CCCCN(C(=O)Cc4cccnc4)C[C@@H]23)cc1	none
CCCC#Cc1ccc([C@H]2[C@@H](CO)N3CCCCN(C(=O)Cc4ccccn4)C[C@H]23)cc1	none
O=C(Cc1ccccc1)N1CCCCN2[C@H](CO)[C@@H](c3ccc(-c4ccccc4)cc3)[C@H]2C1	none
C/C=C/c1ccc([C@@H]2[C@@H](CO)N3CCCCN(C(=O)Cc4cccnc4)C[C@H]23)cc1	none
C/C=C/c1ccc([C@@H]2[C@H]3CN(C(=O)Cc4ccncc4)CCCCN3[C@H]2CO)cc1	none
COCC#Cc1ccc([C@H]2[C@H](CO)N3CCCCN(C(=O)Cc4ccccn4)C[C@@H]23)cc1	none
O=C(Cc1ccccn1)N1CCCCN2[C@@H](CO)[C@@H](c3ccc(-c4ccccc4F)cc3)[C@@H]2C1	IDE exosite inh -5.6
O=C(Cc1cccnc1)N1CCCCN2[C@H](CO)[C@@H](c3ccc(C#CC4(O)CCCC4)cc3)[C@H]2C1	none
CN(C)CC#Cc1ccc([C@@H]2[C@@H](CO)N3CCCCN(C(=O)Cc4ccccn4)C[C@H]23)cc1	none
CCCC#Cc1ccc([C@H]2[C@H]3CN(C(=O)Cc4ccccn4)CCCCN3[C@H]2CO)cc1	none
O=C(Cc1ccccn1)N1CCCCN2[C@H](C1)[C@H](c1ccc(Br)cc1)[C@@H]2CO	none
O=C(Cc1ccccn1)N1CCCCN2[C@@H](CO)[C@@H](c3ccc(-c4ccccc4)cc3)[C@@H]2C1	IDE exosite inh -3.5
O=C(O)C[C@H]1CC[C@@H]2NC[C@H](O)COC[C@H]2O1	none
O=C(Cc1ccccn1)N1CCCCN2[C@H](CO)[C@H](c3ccc(Br)cc3)[C@@H]2C1	none
O=C1CNC[C@H]2[C@@H](c3ccc(Br)cc3)[C@H](CO)N12	none
O=C(Cc1cccnc1)N1CCCCN2[C@@H](CO)[C@H](c3ccc(/C=C/c4ccccc4)cc3)[C@@H]2C1	IDE exosite inh -9.2
O=C(Cc1ccccn1)N1CCCCN2[C@H](CO)[C@H](c3ccc(-c4ccccc4F)cc3)[C@H]2C1	IDE exosite inh -4.4
OC[C@@H]1Nc2ccc(C#Cc3cccnc3)cc2[C@@H]2NCC[C@H]12	none
O=C(O)[C@@H]1[C@@H](CO)[C@@H]2Cn3c(ccc(-c4cccnc4)c3=O)[C@H]1N2C(=O)Nc1cc(F)ccc1F	none
O=C(Cc1ccccc1)N1CCCCN2[C@H](CO)[C@H](c3ccc(-c4ccccc4)cc3)[C@H]2C1	none
O=C(Cc1ccccn1)N1CCCCN2[C@H](CO)[C@H](c3ccc(-c4ccccc4)cc3)[C@H]2C1	IDE exosite inh -4.7
N#Cc1ccc(-c2ccc([C@H]3[C@@H](CO)N4CCCCN(C(=O)Cc5ccccc5)C[C@H]34)cc2)cc1	none
O=C(Cc1ccccn1)N1CCCCN2[C@H](CO)[C@H](c3ccc(-c4ccc(F)cc4)cc3)[C@H]2C1	none
O=C(Cc1cccnc1)N1CCCCN2[C@H](C1)[C@@H](c1ccc(C#CC3CCCC3)cc1)[C@@H]2CO	none
COc1ccc(-c2ccc([C@@H]3[C@@H](CO)N4CCCCN(C(=O)Cc5ccncc5)C[C@@H]34)cc2)cc1	none
C/C=C/c1ccc([C@@H]2[C@@H](CO)N3CCCCN(C(=O)Cc4ccncc4)C[C@@H]23)cc1	none
CN1[C@@H](CO)[C@@H]2c3ccccc3NC[C@@H]21	none
O=C(Cc1ccccn1)N1CCCCN2[C@@H](CO)[C@H](c3ccc(-c4ccccc4F)cc3)[C@@H]2C1	none
O=C(Cc1ccccn1)N1CCCCN2[C@H](C1)[C@@H](c1ccc(-c3ccccc3)cc1)[C@@H]2CO	none
O=C(Cc1ccccn1)N1CCCCN2[C@H](C1)[C@@H](c1ccc(C#Cc3ccccc3)cc1)[C@@H]2CO	IDE exosite inh -6.3
O=C(Cc1ccncc1)N1CCCCN2[C@H](CO)[C@H](c3ccc(C#Cc4ccccc4F)cc3)[C@@H]2C1	IDE exosite inh -4.3
N#Cc1cccc(-c2ccc([C@H]3[C@@H](CO)N4CCCCN(C(=O)Cc5ccccc5)C[C@H]34)cc2)c1	none
O=C(Cc1cccnc1)N1CCCCN2[C@H](CO)[C@H](c3ccc(C#CC4CCCC4)cc3)[C@@H]2C1	none
COc1ccc(C#Cc2ccc([C@H]3[C@@H](CO)N4CCCCN(C(=O)Cc5ccccc5)C[C@@H]34)cc2)cc1	none
O=C(Cc1ccncc1)N1CCCCN2[C@H](C1)[C@@H](c1ccc(C#Cc3ccccc3F)cc1)[C@@H]2CO	none
O=C(Cc1cccnc1)N1CCCCN2[C@H](CO)[C@H](c3ccc(/C=C/c4ccccc4)cc3)[C@@H]2C1	IDE exosite inh -11
C/C=C/c1ccc(C2[C@@H]3CN(Cc4nccs4)C[C@H]2N3)cc1 (stereo partly drawn)	none
COC(=O)[C@@H]1[C@@H](CO)[C@@H]2Cn3c(cccc3=O)[C@@H]2N1CC1CC1	none
O=C(Cc1ccccn1)N1CCCCN2[C@H](CO)[C@@H](c3ccc(-c4ccccc4F)cc3)[C@H]2C1	none
O=C(Cc1ccccn1)N1CCCCN2[C@H](CO)[C@@H](c3ccc(-c4ccc(F)cc4)cc3)[C@@H]2C1	none
COC(=O)[C@H]1[C@H](CO)[C@H]2Cn3c(ccc(-c4cccc(F)c4)c3=O)[C@@H]1N2Cc1ccncc1	none
CCCC#Cc1ccc([C@@H]2[C@@H](CO)N3CCCCN(C(=O)Cc4ccccn4)C[C@H]23)cc1	none
O=C(Cc1cccnc1)N1CCCCN2[C@H](C1)[C@H](c1ccc(/C=C/c3ccccc3)cc1)[C@@H]2CO	IDE exosite inh -5.5
O=C(Cc1ccncc1)N1CCCCN2[C@@H](CO)[C@H](c3ccc(C#Cc4ccccc4F)cc3)[C@@H]2C1	none
